Laboratory results: PubChem BioAssay (NCI)
Compounds without any hit were thinned out: in the full panel of roughly 79,000, 15% have a hit. A number with no mark means an inactive call. Calls of active or inactive are those of the source. Rule as the data show it: active = growth inhibition above about 70%; inactive = the rest.

Tests used:
[1] = NCI Yeast Anticancer Drug Screen. Data for the rad50 strain (AID 155);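 also: 0% = growth of vehicle-only cultures of the same strain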; conditions: S. cerevisiae rad50 strain growth inhibition, hits give high values
Summary of the method: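 A DNA repair-deficient yeast mutant serves as the test organism; compound-induced growth inhibition is calculated against vehicle-treated cells.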

[2] = NCI Yeast Anticancer Drug Screen. Data for the mec2-1 strain (AID 157); conditions: S. cerevisiae mec2-1 strain, hits give high values
Summary of the method: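 Yeast mec2-1 mutant treated with compound. Readout: growth inhibition vs vehicle controls.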

[3] = NCI Yeast Anticancer Drug Screen. Data for the sgs1 mgt1 strain (AID 161);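 also: 0% = growth of cultures given vehicle only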; conditions: S. cerevisiae sgs1 mgt1 strain, hits give high values
Summary of the method: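 Inhibition of yeast growth, normalised to vehicle-treated controls, is reported for a strain bearing genetic alterations in DNA damage repair.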

[4] = NCI Yeast Anticancer Drug Screen. Data for the cln2 rad14 strain (AID 165);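 also: 0% = growth equal to vehicle treated cultures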; conditions: S. cerevisiae cln2 rad14 strain, hits give high values
Summary of the method: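 cln2 rad14 yeast strain; compound exposure; growth inhibition read vs vehicle controls.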

[5] = NCI Yeast Anticancer Drug Screen. Data for the bub3 strain (AID 167); conditions: S. cerevisiae bub3 mutant strain, hits give high values
Summary of the method: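 Inhibition values come from growth of compound-treated mutant yeast normalised to vehicle-treated controls.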

[6] = NCI Yeast Anticancer Drug Screen. Data for the mlh1 rad18 strain (AID 175); conditions: S. cerevisiae mlh1 rad18 strain growth inhibition, hits give high values
Summary of the method: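 Yeast w/ defined DNA-repair lesions; compound exposure; growth vs vehicle controls → % inhibition.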

[7] = at 5.0 µM (retest, dose inferred, filed as 0.5)
[8] = at 50.0 µM (retest, dose inferred, filed as 5.0)

Structure (SMILES)	growth inhibition [1, 7]	growth inhibition [1, 8]	growth inhibition ([1]; at 50.0 µM)	growth inhibition [2, 7]	growth inhibition [2, 8]	growth inhibition ([2]; at 50.0 µM)	growth inhibition [3, 7]	growth inhibition [3, 8]	growth inhibition ([3]; at 50.0 µM)	growth inhibition [4, 7]	growth inhibition [4, 8]	growth inhibition ([4]; at 50.0 µM)	growth inhibition [5, 7]	growth inhibition [5, 8]	growth inhibition ([5]; at 50.0 µM)	growth inhibition [6, 7]	growth inhibition [6, 8]	growth inhibition ([6]; at 50.0 µM)
CN(NC(=O)CC(=O)NN(C)C(=S)c1ccccc1)C(=S)c1ccccc1	76% (active)	84% (active)	68.5%	81% (active)	87% (active)	80% (active)	96% (active)	87% (active)	91.7% (active)	60%	69%	73.8% (active)	54%	73% (active)	76% (active)	78% (active)	76% (active)	84.2% (active)
C/C=C(\CCC1NCCc2c1[nH]c1ccccc21)[Si](C)(C)C (stereo not given)	-20%	99% (active)	96.3% (active)	-4%	99% (active)	86.5% (active)	19%	99% (active)	93.1% (active)	4%	99% (active)	75.3% (active)	11%	98% (active)	77.8% (active)	-21%	100% (active)	95.8% (active)
CC(CN(C)C)C(=O)/C=C/c1ccc(C(C)C)cc1 (stereo not given)	3%	89% (active)	93.2% (active)	6%	75% (active)	37.3%	9%	93% (active)	97.2% (active)	11%	26%	25.8%	0%	81% (active)	69%	-1%	94% (active)	91.4% (active)
CCCCCC(/C=N/Nc1nc(C)cc(=O)[nH]1)=C\c1ccccc1	9%	45%	31.3%	-1%	50%	30.8%	3%	81% (active)	29.9%	3%	39%	44.1%	-1%	83% (active)	53%	-8%	37%	70.5% (active)
CCCOC(=O)C(Br)C(Br)C(=O)OCCC (stereo not given)	60%	97% (active)	90.5% (active)	57%	98% (active)	93% (active)	36%	100% (active)	93.5% (active)	59%	101% (active)	91% (active)	46%	100% (active)	91.8% (active)	44%	98% (active)	90.5% (active)
CC1=CC2OC3CC4OC(=O)/C=C/C=C/C(C(C)O)OCC(=O)C(C)CC(=O)OCC2(CC1)C4(C)C31CO1 (stereo not given)	28%	98% (active)	90.8% (active)	26%	99% (active)	94% (active)	31%	98% (active)	91.8% (active)	72% (active)	99% (active)	91.3% (active)	60%	99% (active)	91.8% (active)	65%	99% (active)	91.3% (active)
COc1ccc(/C=C2\C(=O)N(C)C(=O)c3cc(OC)c(OC)cc32)cc1OC	1%	12%	61.4%	0%	16%	47.5%	-3%	-4%	62.9%	0%	19%	46.6%	5%	32%	39.5%	2%	19%	65%
CC(=O)NC(C)(C)C1CCC(C)=C(c2ccccc2)C1 (stereo not given)	-10%	2%	32.8%	-9%	-5%	-17.6%	5%	8%	67.2%	19%	44%	18.6%	17%	29%	27.6%	-3%	29%	-21.2%
CN(C)C(=S)/N=c1\sn(C)/c(=N\C(=S)N(C)C)n1C	-30%	-14%	-0.5%	-11%	-11%	-5.9%	5%	7%	-5.6%	-27%	-36%	-75.8%	-13%	-17%	0.6%	-7%	-8%	19.8%
O=C1C=C(O)c2cc(Br)ccc2C1=O.[Ag]	99% (active)	99% (active)	99.6% (active)	100% (active)	99% (active)	99.5% (active)	100% (active)	99% (active)	99.7% (active)	99% (active)	99% (active)	99.5% (active)	100% (active)	99% (active)	99.7% (active)	99% (active)	99% (active)	99.1% (active)
C[n+]1cc2c3ccccc3ccc2c2ccccc21	37%	79% (active)	59.3%	37%	69%	53.2%	32%	66%	75.2% (active)	26%	45%	56%	7%	57%	47%	39%	83% (active)	40.3%
COc1cc2c(cc1C(C)C)CCC1C(C)(C#N)CCCC21C (stereo not given)	-6%	-21%	34.4%	3%	-11%	46.5%	-11%	-29%	47.5%	1%	-22%	80.1% (active)	0%	-10%	45.1%	-3%	-29%	88.8% (active)
O=C(O)c1ccccc1NC(c1ccccc1)c1ccc2cccnc2c1O (stereo not given)	-15%	94% (active)	96.8% (active)	-3%	91% (active)	93% (active)	0%	87% (active)	96.8% (active)	-39%	88% (active)	93.3% (active)	-17%	95% (active)	93.7% (active)	-14%	96% (active)	93.5% (active)
NS(=O)(=O)c1ccc(-n2cccc2)cc1	0%	-4%	10.6%	-2%	-3%	-11.3%	-1%	-3%	-1.6%	1%	-1%	56.6%	-6%	-7%	23.5%	-2%	-3%	7.7%
C/C(=N\NC(=S)N1CCC(C)CC1)c1cccc2cccnc12	-5%	98% (active)	62.6%	-9%	98% (active)	-6.1%	0%	98% (active)	83.2% (active)	-10%	98% (active)	14.2%	2%	98% (active)	6.05%	-8%	99% (active)	6.35%
NCCCNCc1c2ccccc2c(CNCCCN)c2ccccc12	6%	6%	10.7%	-7%	-7%	43.4%	1%	1%	58.9%	24%	24%	56.1%	15%	15%	33.8%	4%	4%	74.5% (active)
COC(=O)c1ccccc1CC(Cc1ccc2c(c1)CCC2)C(=O)OC (stereo not given)	20%	27%	35%	12%	14%	16.9%	10%	20%	29.6%	9%	-2%	13.7%	16%	27%	12.3%	16%	15%	4.25%
COc1ccccc1NC(=O)CSC(N)=O	5%	24%	71% (active)	4%	42%	61.8%	3%	24%	92.5% (active)	5%	7%	58%	4%	66%	88.2% (active)	2%	21%	74% (active)
O=C1c2cccc3cc4ccccc4c(c23)C(=O)N1CCCNCCNCCCN1C(=O)c2cccc3cc4ccccc4c(c23)C1=O	94% (active)	98% (active)	90.1% (active)	96% (active)	98% (active)	85.2% (active)	96% (active)	98% (active)	86.5% (active)	83% (active)	98% (active)	88% (active)	98% (active)	98% (active)	87.8% (active)	94% (active)	97% (active)	91% (active)
CC(=O)Nc1ccc(C#N)c2ccccc12	43%	33%	40.4%	42%	33%	35.8%	0%	29%	23.1%	41%	34%	7.4%	21%	44%	40.8%	35%	35%	19.4%
